Assay results: the supplement of paper PMC6089552
The whole screen tested about 3,200 compounds, of which about 300 (9.4%) showed activity. The full list was thinned out, with actives kept by preference.

Test system: A673/TR/shEF
Test: cell viability (LOESS-normalised, relative to median of negative controls) (log2 ratio); higher = more viable cells (less compound effect), active = hit call of the paper (over 3 MAD below the median)
Details: treatment time: 72 h
Procedure, shortened: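 For three days, A673/TR/shEF Ewing sarcoma cells in 384-well plates (1,500 per well) were treated with library compounds at two or more concentrations or with DMSO controls, after doxycycline had been added or withheld 24 h beforehand to induce EWS-FLI1 shRNA knockdown. Viability was read by CellTiter-Glo luminescence on an Envision reader. The data were LOESS-corrected per plate, divided by the median of negative controls and log2-transformed.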

[1] = 0.25 µM, library screen: screen1, EWS-FLI1 expression: high (no doxycycline)
[2] = 0.25 µM, library screen: screen1, EWS-FLI1 expression: low (doxycycline-induced shRNA knockdown)
[3] = 2.5 µM, library screen: screen1, EWS-FLI1 expression: high (no doxycycline)
[4] = 2.5 µM, library screen: screen1, EWS-FLI1 expression: low (doxycycline-induced shRNA knockdown)
[5] = 0.25 µM, library screen: screen2, EWS-FLI1 expression: high (no doxycycline)
[6] = 0.25 µM, library screen: screen2, EWS-FLI1 expression: low (doxycycline-induced shRNA knockdown)
[7] = 2.5 µM, library screen: screen2, EWS-FLI1 expression: high (no doxycycline)
[8] = 2.5 µM, library screen: screen2, EWS-FLI1 expression: low (doxycycline-induced shRNA knockdown)
[9] = 0.025 µM, library screen: screen1, EWS-FLI1 expression: high (no doxycycline)
[10] = 0.025 µM, library screen: screen1, EWS-FLI1 expression: low (doxycycline-induced shRNA knockdown)
[11] = 25 µM, library screen: screen1, EWS-FLI1 expression: high (no doxycycline)
[12] = 25 µM, library screen: screen1, EWS-FLI1 expression: low (doxycycline-induced shRNA knockdown)

Measured: cell viability (log2)

Cc1[nH]c2ccccc2c1CN(C)C
inactive: [1] 0.0738 | [2] 0.0842 | [3] 0.116 | [4] 0.138

NC(C(=O)O)c1cc(=O)[nH]o1 (stereo not given)
inactive: [5] 0.0457 | [6] -0.00138 | [7] 0.0296 | [8] 0.048

C=C1C([C@]2(C)C(CC(=O)OC)[C@@](C)(COC(C)=O)OC(=O)C[C@@H]2OC(C)=O)[C@@H](OC=O)[C@H](OC(=O)C(OC(C)=O)C(C)CC)[C@@]2(C)[C@H](c3ccoc3)CC(=O)C12O (stereo not given in full)
inactive: [1] 0.0373 | [2] -0.0517 | [3] 0.0516 | [4] -0.0237

C/C(O)=C(\C#N)C(=O)Nc1cc(Br)ccc1Br
active: [3] -0.396 | [11] -0.451
inactive: [9] 0.198 | [10] -0.0693 | [1] 0.124 | [2] -0.0251 | [5] 0.133 | [6] 0.0965 | [4] -0.0427 | [7] 0.0403 | [8] 0.0594 | [12] -0.00927

COc1cc2ccc(=O)oc2c2ccoc12
inactive: [1] 0.222 | [2] 0.132 | [3] 0.248 | [4] 0.164

CCN(CC)C(=O)NC1C=C2c3cccc4[nH]cc(c34)CC2N(C)C1 (stereo not given)
inactive: [5] 0.194 | [6] 0.105 | [7] 0.116 | [8] 0.101

O=[N+]([O-])c1ccc(O[C@@H]2O[C@H](CO)[C@@H](O)[C@H](O)[C@H]2F)c([N+](=O)[O-])c1
inactive: [5] 0.132 | [6] 0.00815 | [7] 0.0628 | [8] 0.111

COc1c2c(cc3c1OCO3)[C@]13C=C[C@H](OC)C[C@H]1N(C2)CC3O (stereo not given in full)
inactive: [1] 0.0348 | [2] 0.0745 | [3] 0.0133 | [4] 0.0521

COP(=S)(OC)SCn1nnc2ccccc2c1=O
inactive: 0.103 µM, library screen: screen3, EWS-FLI1 expression: high (no doxycycline) -0.0814 | 0.103 µM, library screen: screen3, EWS-FLI1 expression: low (doxycycline-induced shRNA knockdown) 0.0283 | [1] -0.0615 | [2] 0.0291 | 0.308 µM, library screen: screen3, EWS-FLI1 expression: high (no doxycycline) -0.0468 | 0.308 µM, library screen: screen3, EWS-FLI1 expression: low (doxycycline-induced shRNA knockdown) 0.0348 | 0.926 µM, library screen: screen3, EWS-FLI1 expression: high (no doxycycline) -0.0952 | 0.926 µM, library screen: screen3, EWS-FLI1 expression: low (doxycycline-induced shRNA knockdown) 0.162 | [3] 0.00869 | [4] 0.101 | 2.8 µM, library screen: screen3, EWS-FLI1 expression: high (no doxycycline) -0.136 | 2.8 µM, library screen: screen3, EWS-FLI1 expression: low (doxycycline-induced shRNA knockdown) 0.125 | 8.3 µM, library screen: screen3, EWS-FLI1 expression: low (doxycycline-induced shRNA knockdown) 0.196 | 25 µM, library screen: screen3, EWS-FLI1 expression: low (doxycycline-induced shRNA knockdown) 0.00265
active: 8.3 µM, library screen: screen3, EWS-FLI1 expression: high (no doxycycline) -0.267 | 25 µM, library screen: screen3, EWS-FLI1 expression: high (no doxycycline) -0.422

CNC(=O)CSP(=S)(OC)OC
inactive: [1] 0.102 | [2] 0.0684 | [3] 0.15 | [4] 0.0982

CCCN1CCc2cccc3c2[C@H]1Cc1ccc(O)c(O)c1-3
inactive: [5] 0.161 | [6] 0.0862 | [7] 0.178 | [8] 0.107

CC(C)=CCOc1c2occc2cc2ccc(=O)oc12
inactive: [1] 0.059 | [2] 0.0156 | [3] 0.0916 | [4] -0.0403

Clc1ccc(C(c2ccc(Cl)cc2)C(Cl)(Cl)Cl)cc1
inactive: [1] 0.0479 | [2] 0.0234 | [3] 0.0726 | [4] 0.147

CN(C)C(=S)SSC(=S)N(C)C
active: [1] -2.91 | [2] -2.1 | [3] -2.99 | [4] -2.02

C[C@]12CC[C@@H](O)C[C@@H]1CC[C@@H]1[C@@H]2CC[C@]2(C)[C@@H](O)CC[C@@H]12
inactive: [5] 0.0177 | [6] 0.137 | [7] 0.141 | [8] 0.0662

COS(C)(=O)=O
inactive: [1] 0.0621 | [2] 0.0487 | [3] 0.0611 | [4] -0.0183

O=P(O)(O)Cc1ccccc1
active: [3] -0.281 | [4] -0.453 | [11] -0.356 | [12] -1.06
inactive: [9] 0.115 | [10] -0.0367 | [1] 0.209 | [2] -0.089

CC12CCC3C(CC=C4CC(OS(=O)(=O)O)CCC43C)C1CCC2=O (stereo not given)
inactive: [5] 0.0737 | [6] -0.00205 | [7] 0.0312 | [8] 0.0129

CC[C@@]1(O)C[C@H](OC2C[C@@H](N(C)C)C(O)C(C)O2)c2c(cc3c(c2O)C(=O)c2c(O)ccc(O)c2C3=O)[C@H]1C(=O)OC (stereo not given in full)
inactive: [1] 0.0817 | [2] 0.158 | [4] 0.00788
active: [3] -0.221
